Most compounds without a hit are left out; they make up all but 19% or so of the library.
HT1080NT lethal: kills 2HG-producing HT-1080-NT fibrosarcoma cells; Potency, µM (top dose mostly 46.1 µM), for inactives: at the top dose activity, negative = less viability, hits mostly cytotoxic; HT-1080-NT fibrosarcoma viability, CellTiter-Glo ATP luminescence, 48 h; AID 686970; hit rate 1.6% among 360,000;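 further: NT is the 2HG producing partner of a matched IDH1 knockdown line; 0% = DMSO-treated cells and -100% = media-only wells without cells; nearly all actives have a fitted effect of over 55% in size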
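Luminescent CellTiter-Glo readout after 48 hours of compound exposure at 37 degrees C defined viability of HT-1080-NT cells. Activity was normalized to DMSO wells and cell-free media wells; concentration-response curves were fitted and assigned curve classes.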
KB-V1 cytotox: kills drug-selected multidrug resistant KB-V1 cells. KB-V1 MDR cells viability, CellTiter-Glo, 72 h. Potency, µM (doses to about 46.1 µM), hits mostly cytotoxic. hit rate 3.4% among 400,000; further: nearly all actives have a fitted effect of over 60% in size
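In this primary screen, KB-V1 cells overexpressing P-gp are incubated with library compounds (lowest to highest concentration) for 72 h at 37 degrees C before a luminescent ATP viability read.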
TDP1 cell noCPT: qHTS for Inhibitors of human tyrosyl-DNA phosphodiesterase 1 (TDP1): qHTS in cells in absence of CPT | DT40 Tdp1-/- hTDP1 cells, no CPT, ATP luminescence, 48 h | Potency, µM (doses to about 46.2 µM), for the others: top-dose activity change, negative = growth inhibition, hits mostly inhibitors | hit rate 15% among 420,000; further: nearly all actives have a fitted effect of over 55% in size
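Luminescent ATP content (CellTiter-Glo) served as the growth readout. Knockout chicken DT40 cells expressing human TDP1 were exposed to compounds without camptothecin for a minimum 48 hr at 37 °C.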
TDP1 cell CPT: DT40-hTDP1 cell growth loss with CPT. hit rate 12% among 420,000. Potency, µM (top dose mostly 46.2 µM), inactives show top-dose activity change, negative = growth inhibition, most hits filed as inhibitors. chicken DT40 Tdp1-/-;hTDP1 cells + 20 nM CPT, ATP luminescence, 48 h; further: nearly all actives have a fitted effect of over 55% in size
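Chicken DT40 Tdp1-/- cells complemented with human TDP1, 400 cells/well, exposed to compounds plus 20 nM camptothecin for at least 48 h at 37 C; viability read as ATP content by CellTiter-Glo luminescence.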
KB-3-1 tox: kills parental KB-3-1 adenocarcinoma cells; Potency, µM (series often up to 46.1 µM), usual class: cytotoxic; hit rate 1.4% among 400,000; KB-3-1 viability, CellTiter-Glo ATP luminescence, 72 h; AID 1347075; further: nearly all actives have a fitted effect of over 60% in size
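Cytotoxicity in the drug-sensitive parental line KB-3-1 was scored as loss of CellTiter-Glo luminescence following 72 h incubation with compound. Values come from curve fitting of normalized concentration-response data.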
HT1080 IDH1KD tx: toxicity to HT-1080 IDH1 knockdown cells (counter line) | HT-1080 IDH1 knockdown viability, ATP luminescence, 48 h | Potency, µM (highest dose often 46.1 µM), without a hit: at the highest dose activity, negative = toxicity, usual class: cytotoxic | hit rate 2% among 360,000;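 further: 0% = DMSO wells and -100% = cell-free medium wells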
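Viability of IDH1-knockdown HT-1080 fibrosarcoma cells was assessed by CellTiter-Glo after 48 h at 37 °C with titrated compound; concentration-effect curves were classified by fit quality and response size.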
The depositor's hits bear a star; [ ] = remark or other dose. The call rests on the fitted dose curve; in most records, active means well fitted curve in the direction sought with a large enough effect; inconclusive means small, poorly fitted or top-dose-only effect, or another doubt; inactive means no such curve, though single readings can be large; an effect the other way counts as inactive or inconclusive. Unless noted, on the % scale 0 is the no-effect control and ±100 the full control effect; potency means the concentration at half of the fitted maximal effect.

For COCCNC(=O)C1CCCN(C(=O)c2ccnc(Cl)c2)CC1 (configuration not stated) the results were HT1080NT lethal inconclusive, KB-V1 cytotox inactive, TDP1 cell noCPT -16%, TDP1 cell CPT -11%, KB-3-1 tox inactive and HT1080 IDH1KD tx inconclusive.
For CCC(=O)N1c2ccccc2CC1C(=O)NCCN1CCN(c2ccccc2F)CC1 (configuration not stated) the results were KB-V1 cytotox inactive, TDP1 cell noCPT inconclusive, TDP1 cell CPT inconclusive and KB-3-1 tox inactive.
`CCCCn1c(-c2cccnc2)nc2cc3[nH]c(=O)c(C(C)C)nc3cc21` gave HT1080NT lethal -9%, KB-V1 cytotox inactive, TDP1 cell noCPT 15µM*, TDP1 cell CPT 18µM*, KB-3-1 tox inconclusive and HT1080 IDH1KD tx -11%.
`COCCOC(=O)c1[nH]c2c(c1C)C(=O)CC(c1ccc(N(C)C)cc1)C2` (configuration not stated) gave HT1080NT lethal 4%, KB-V1 cytotox inactive, TDP1 cell noCPT inconclusive, TDP1 cell CPT -28%, KB-3-1 tox inactive and HT1080 IDH1KD tx 1%.
COCc1cc(C)nc2sc(C(=O)Nc3cc(C)ccc3F)c(N)c12 was read as TDP1 cell noCPT inconclusive and TDP1 cell CPT -14%.
CCc1ccccc1NC(=O)Cn1c(=O)n(Cc2ccc3c(c2)OCO3)c(=O)c2ccc(C(=O)NC3CCCCC3)cc21 was read as KB-V1 cytotox inactive, TDP1 cell noCPT inconclusive, TDP1 cell CPT 1.8µM* and KB-3-1 tox inactive.
`CCN(CC)c1ccc(NC(=O)CN(C)Cc2cccs2)cc1` gave HT1080NT lethal -8%, KB-V1 cytotox inconclusive, TDP1 cell noCPT 16µM*, TDP1 cell CPT inconclusive, KB-3-1 tox inactive and HT1080 IDH1KD tx -2%.
`Cc1ccc(-n2nnnc2SCC(=O)c2cc(C)n(CC3CCCO3)c2C)cc1` (configuration not stated) gave HT1080NT lethal 6%, KB-V1 cytotox inconclusive, TDP1 cell noCPT -20%, TDP1 cell CPT -28%, KB-3-1 tox inactive and HT1080 IDH1KD tx 16%.
For COc1ccc(N(CC(=O)N2CCN(c3ccccc3)CC2)S(=O)(=O)c2ccccc2)cc1 the results were HT1080NT lethal -16%, KB-V1 cytotox inactive, TDP1 cell noCPT 18µM*, TDP1 cell CPT 16µM*, KB-3-1 tox inactive and HT1080 IDH1KD tx -1%.
Screening COc1ccc(/C=N/N2CCOCC2)cc1O returned HT1080NT lethal 10%, KB-V1 cytotox inactive, TDP1 cell noCPT -1%, TDP1 cell CPT 12%, KB-3-1 tox inactive and HT1080 IDH1KD tx 16%.
For Cc1cccc2c1-c1sc(C(=O)N(C)c3cccc(Cl)c3)cc1CO2 the results were KB-V1 cytotox inactive, TDP1 cell noCPT inconclusive, TDP1 cell CPT 16µM* and KB-3-1 tox inactive.
For NC(=O)c1ccccc1NC(=O)Nc1cccc(Cl)c1 the results were HT1080NT lethal 1%, KB-V1 cytotox inactive, TDP1 cell noCPT inconclusive, TDP1 cell CPT 12µM*, KB-3-1 tox inactive and HT1080 IDH1KD tx -2%.
Screening CCN(CC)C(=O)CN(c1cc2c(cc1OC)oc1ccccc12)S(=O)(=O)c1ccccc1 returned HT1080NT lethal -14%, KB-V1 cytotox inconclusive, TDP1 cell noCPT inconclusive, TDP1 cell CPT 18µM*, KB-3-1 tox inconclusive and HT1080 IDH1KD tx -11%.
For CC1CCC(C(C)C)C(OCC(O)CN2CCCC(C)C2)C1 (configuration not stated) the results were HT1080NT lethal inconclusive, KB-V1 cytotox inconclusive, TDP1 cell noCPT inconclusive, TDP1 cell CPT inconclusive, KB-3-1 tox inactive and HT1080 IDH1KD tx inconclusive.
For O=C(Nc1ccc(N2CCCC2)cc1)c1cccc(Cl)c1Cl the results were HT1080NT lethal -15%, KB-V1 cytotox inconclusive, TDP1 cell noCPT 16µM*, TDP1 cell CPT inconclusive, KB-3-1 tox inconclusive and HT1080 IDH1KD tx -15%.
For CCCCCCCCN1C(=O)[C@H](CC(=O)NCc2cccc(C(F)(F)F)c2)C[C@@]2(C(=O)OC)CC(C)(C)CC=C12 the results were HT1080NT lethal inconclusive, KB-V1 cytotox 23µM*, TDP1 cell noCPT 10µM*, TDP1 cell CPT 12µM*, KB-3-1 tox inconclusive and HT1080 IDH1KD tx inconclusive.
COc1cccc2c1Oc1nc(-c3ccccc3)nc(SCC(=O)N3CCCCC3)c1C2 was read as KB-V1 cytotox inactive, TDP1 cell noCPT inconclusive, TDP1 cell CPT inconclusive and KB-3-1 tox inactive.
COc1cccc(NC(=O)COC(=O)c2c3c(nc4ccccc24)CCC(C)C3)c1 (configuration not stated) was read as HT1080NT lethal -5%[9.24 µM], KB-V1 cytotox 2.9µM*, TDP1 cell noCPT 9.2µM*, TDP1 cell CPT 8.2µM*, KB-3-1 tox inconclusive and HT1080 IDH1KD tx inconclusive.
CCCn1c(SCC(=O)c2cc(C)n(-c3ccc4c(c3)OCO4)c2C)n[nH]c1=O was read as HT1080NT lethal -11%, KB-V1 cytotox 2.9µM*, TDP1 cell noCPT 6.5µM*, TDP1 cell CPT 23µM*, KB-3-1 tox 12µM* and HT1080 IDH1KD tx -19%.
O=C(C1CC1)N1CCN(c2ccnc3cc(Cl)ccc23)CC1 was read as HT1080NT lethal 10%, KB-V1 cytotox inactive, TDP1 cell noCPT inconclusive, TDP1 cell CPT inconclusive, KB-3-1 tox inactive and HT1080 IDH1KD tx 8%.
For Cc1cc(Cl)ccc1Oc1nccc(N(C)C)c1C#N the results were HT1080NT lethal inconclusive, KB-V1 cytotox inconclusive, TDP1 cell noCPT 16µM*, TDP1 cell CPT inconclusive, KB-3-1 tox inactive and HT1080 IDH1KD tx -5%.
`COc1cccc(-c2csc(NC(=O)Nc3ccccc3)n2)c1` gave HT1080NT lethal inconclusive, KB-V1 cytotox inconclusive, TDP1 cell noCPT 2.3µM*, TDP1 cell CPT 7.3µM*, KB-3-1 tox inactive and HT1080 IDH1KD tx -29%.
Screening O=C(OCc1nc2scc(-c3ccccc3)c2c(=O)[nH]1)c1ccco1 returned HT1080NT lethal 7%, KB-V1 cytotox inactive, TDP1 cell noCPT -17%, TDP1 cell CPT 1%, KB-3-1 tox inactive and HT1080 IDH1KD tx 17%.
For Cc1ccc(C)c(N2CCN(C(=O)Cn3cnc4sc(C)c(S(=O)(=O)N5CCN(c6ncccn6)CC5)c4c3=O)CC2)c1 the results were KB-V1 cytotox inconclusive, TDP1 cell noCPT 9.2µM*, TDP1 cell CPT 18µM* and KB-3-1 tox inactive.
For Cc1nnc(NC(=O)CCN2C(=O)C3CC=CCC3C2=O)s1 (configuration not stated) the results were HT1080NT lethal 6%, KB-V1 cytotox inactive, TDP1 cell noCPT 8%, TDP1 cell CPT -8%, KB-3-1 tox inactive and HT1080 IDH1KD tx 4%.

Bioassay records (PubChem BioAssay)
